Results reported in the supplement of paper PMC6555819.

Assays:
Experiment in all cases: PBM binding z-score (relative to random genomic background probes); higher = stronger binding; sequences stand for … in GC…GCGATTGACAGCGTAGAATGAAGG
[1] = system: FXR:RXRa (NR concentration 270 nM, RXRa partner concentration 90 nM)
Method in brief: (§1)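 Ligand-free nuclear receptor dimers were bound for 1 h to custom Agilent 4×180K protein-binding microarrays. Detection used antibodies against each partner (one per run). Binding z-scores rest on regression-normalized fluorescence, with random background probes as the reference.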

[2] = system: LXRa:RXRa (NR concentration 270 nM, RXRa partner concentration 90 nM)
Method in brief: as §1

[3] = system: LXRa homodimer (NR concentration 270 nM)
Method in brief: as §1

[4] = system: LXRb:RXRa (NR concentration 270 nM, RXRa partner concentration 90 nM)
Method in brief: as §1

[5] = system: LXRb homodimer (NR concentration 270 nM)
Method in brief: as §1

[6] = system: PPARa:RXRa (NR concentration 270 nM, RXRa partner concentration 90 nM)
Method in brief: as §1

[7] = system: PPARg:RXRa (NR concentration 180 nM, RXRa partner concentration 90 nM)
Method in brief: as §1

[8] = system: PPARg:RXRa 270nM:90nM, anti-RXR (NR concentration 270 nM, RXRa partner concentration 90 nM)
Method in brief: as §1

[9] = system: PPARg:RXRa 30nM:10nM, anti-RXR (NR concentration 30 nM, RXRa partner concentration 10 nM)
Method in brief: as §1

[10] = system: PPARg:RXRa 90nM:30nM, anti-RXR (NR concentration 90 nM, RXRa partner concentration 30 nM)
Method in brief: as §1

[11] = system: PPARg:RXRa DBDmut IVT, anti-RXR (DBD mutation: RXRa K156A/R161A, NR concentration 270 nM, RXRa partner concentration 90 nM)
Method in brief: as §1

[12] = system: PPARg:RXRa IVT, anti-PPARg (NR concentration 270 nM, RXRa partner concentration 90 nM)
Method in brief: as §1

[13] = system: PPARg DBDmut:RXRa IVT, anti-PPARg (DBD mutation: PPARg1 K132A/R137A, NR concentration 270 nM, RXRa partner concentration 90 nM)
Method in brief: as §1

[14] = system: PPARg DBDmut IVT, anti-PPARg (DBD mutation: PPARg1 K132A/R137A, NR concentration 270 nM)
Method in brief: as §1

[15] = system: PPARg homodimer (NR concentration 180 nM)
Method in brief: as §1

[16] = system: PXR:RXRa (NR concentration 270 nM, RXRa partner concentration 90 nM)
Method in brief: as §1

[17] = system: PXR homodimer (NR concentration 270 nM)
Method in brief: as §1

[18] = system: RARa:RXR (NR concentration 270 nM, RXRa partner concentration 90 nM)
Method in brief: as §1

[19] = system: RARa homodimer (NR concentration 270 nM)
Method in brief: as §1

[20] = system: RARb:RXRa (NR concentration 270 nM, RXRa partner concentration 90 nM)
Method in brief: as §1

Sequence	PBM binding z-score [1]	PBM binding z-score [2]	PBM binding z-score [3]	PBM binding z-score [4]	PBM binding z-score [5]	PBM binding z-score [6]	PBM binding z-score [7]	PBM binding z-score [8]	PBM binding z-score [9]	PBM binding z-score [10]	PBM binding z-score [11]	PBM binding z-score [12]	PBM binding z-score [13]	PBM binding z-score [14]	PBM binding z-score [15]	PBM binding z-score [16]	PBM binding z-score [17]	PBM binding z-score [18]	PBM binding z-score [19]	PBM binding z-score [20]
TCTTATAGGTAAAGGTGAAAGTCGAACGATATGA	1.15	1.59	0.00548	1.58	0.488	3.27	3.38	4.4	4.42	4.81	3.92	3.7	2	1.77	1.61	1.11	0.648	1.96	1.18	2.21
CTACCAAGGAGAACAAGGTCGTTGATTACTATTC	0.511	0.515	0.637	0.992	0.011	0.978	0.183	-0.0538	-0.107	-0.114	0.168	0.269	-0.0895	0.25	0.615	1.23	1.05	1.17	0.421	0.589
GCGACTGGGGCATCAGCAGGTTACCACAACTTAA	-0.0917	-0.185	-0.291	0.725	-0.793	0.935	0.922	1.13	-0.162	-0.0671	3.58	3.42	-0.499	-0.426	0.249	0.125	-0.569	0.565	-0.456	0.902
GCTAGCAGGCAATTTGGGTCACTCAATGACGGGC	0.195	0.398	-0.578	0.171	-0.943	2.23	0.983	0.964	-0.305	0.409	2.45	2.92	0.145	-1.09	-0.111	0.273	-0.523	1.08	-0.688	0.971
CCGGCTAGGTCAATGGTCAGCTAAAGCAGCTCGC	3.18	1.98	-0.137	1.48	-0.304	2.91	3.63	4.32	1.63	4.03	3.12	2.61	-1.05	-0.801	0.684	0.817	-0.491	1.75	0.248	3.8
CGTCAAAGTTCAACTAAGCTAACGTAAAGCACGC	6.6	6.23	4.14	4.26	2.57	5.08	4.95	5.46	1.83	4.48	0.667	1.69	1.11	1.29	3.28	4.69	4.44	3.82	2.34	5.31
CCTTACGGGTCACTCCAGGATATAGCATCGGAGT	4.88	5.8	0.346	2.94	0.014	4.08	3.39	3.49	1.08	2.48	2.53	2.97	0.582	-0.0388	1.51	3.13	0.912	2.84	0.759	3.4
TGAATGGGGTTATAAGATCAGGGAACGTTGCAAA	3.48	2.4	0.471	4	2	4.74	3.24	3.32	1.77	2.79	2.58	2.71	2.28	1.59	2.39	2.25	1.48	3.06	2.01	1.69
AACACAGGGTCATCGTAGGCCAGAGTACGCACAG	7.22	6.21	1.53	4.44	0.922	5.84	5.85	5.7	1.96	4.21	2.2	3.46	1.2	0.514	2.34	4.91	0.707	4.91	0.823	4.3
GCTGCTAGGTCAACCGATGGTCAGCTAAAGCTCG	3.72	2.83	-0.00824	1.67	-0.103	3.53	2.64	3	0.428	1.82	4.93	4.21	-0.16	-0.394	1.63	1.43	-0.956	2.99	-0.609	4.22
TTACCAAGGTGAAAGGTAGTTGATGCACGCCTTG	0.796	0.851	-0.137	0.456	-0.64	2.7	3.76	4.56	2.81	4.51	2.96	3.26	0.619	0.152	0.643	0.603	-0.0575	1.41	0.138	1.56
GCTAGCAGGCCATTTGGGTGACTCAATGACGGGC	-0.535	-0.729	-0.901	-1.05	-1.19	0.031	0.218	-0.431	-0.682	-0.48	1.46	0.949	-0.802	-0.751	-0.989	-0.366	-0.793	-0.229	-1.01	0.0482
CCTACTGGTCCATCAGGTCATTGATATCAACGTT	1.32	1.8	2.15	2.01	0.36	1.88	0.421	1.34	0.261	0.824	0.344	1.32	0.234	0.596	1.48	1.99	1.32	2.05	0.854	1.87
CGTCAAAGTTCTACTAAGGTAACGTAAAGCACGC	1.91	-0.151	-0.14	0.0598	-0.14	0.277	0.459	0.289	0.196	0.185	0.0553	0.848	0.246	0.834	0.249	0.134	-0.028	0.398	-0.131	0.603
CCAGACAGGTGAAAGGCAACTCAGTCTGGTACGC	-0.102	0.0112	-0.327	0.0509	-0.597	1.7	2.49	3.2	1.12	2.8	0.767	1.08	0.0608	-0.556	0.466	-0.0216	-0.296	0.0824	0.0834	0.639
